Data published in PubChem BioAssay (EPA / NIEHS).
Active and inactive are the calls of the source. How the source made its calls: active means hit-call score of the fitted dose curve at least 0.9, where 1 is the maximum; inactive means score below 0.9.

Experiments:
[1] = read-out: C-C motif chemokine 2 (Homo sapiens) (UniProt P13500); assay: BSK_KF3CT_MCP1: BioMAP Diversity Plus: KF3CT Assay for Monocyte Chemoattractant Protein 1 (MCP1/CCL2) Biomarker Activity (AID 2283073); details: primary human keratinocytes with fibroblasts; actives raise or lower the signal
Outline: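 Human keratinocyte–foreskin fibroblast co-culture; MCP-1 measured by ELISA 24 h after dosing. Bidirectional fit vs DMSO; cytotoxicity tracked by SRB total protein in parallel cultures.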

[2] = read-out: Matrix Metallopeptidase 9 (MMP9), MMP9 (gene 4318); assay: BSK_KF3CT_MMP9: BioMAP Diversity Plus: KF3CT Assay for Matrix Metallopeptidase 9 (MMP9) Biomarker Activity (AID 2283074); details: primary human keratinocytes with fibroblasts; actives raise or lower the signal;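 on AC50: MMP9 protein level quantified by ELISA in the co-culture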
Outline: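 MMP-9 quantified by ELISA after 24 h chemical treatment of primary human skin keratinocyte/fibroblast co-cultures; gain or loss fitted against DMSO, with parallel SRB staining (0.1% SRB, 560 nm) for overt cytotoxicity.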

[3] = read-out: urokinase plasminogen activator (uPA), PLAU (gene 5328); assay: BSK_KF3CT_uPA: BioMAP Diversity Plus: KF3CT Assay for urokinase plasminogen activator (uPA) Biomarker Activity (AID 2283075); details: primary human keratinocytes with fibroblasts; actives raise or lower the signal
Outline: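 ELISA read-out of uPA 24 h after dosing human skin keratinocytes co-cultured with foreskin fibroblasts. Signal change fitted both ways relative to DMSO; sulforhodamine B on parallel cultures marks overt cytotoxicity.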

CD40, CD40 (gene 958) [4] = assay: BSK_LPS_CD40: BioMAP Diversity Plus: LPS Assay for CD40 Biomarker Activity (AID 2283076); details: primary human HUVEC with PBMC; actives raise or lower the signal
Outline: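 HUVEC plus PBMC co-culture stimulated with LPS; CD40 quantified by ELISA 24 h after compound dosing. Fitting was bidirectional relative to DMSO. SRB staining of parallel cultures flagged overt cytotoxicity.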

[5] = read-out: E-selectin (Homo sapiens) (UniProt P16581); assay: BSK_LPS_Eselectin: BioMAP Diversity Plus: LPS Assay for Eselectin Biomarker Activity (AID 2283077); details: primary human HUVEC with PBMC; actives raise or lower the signal
Outline: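 Human umbilical vein endothelial cells co-cultured with PBMC under LPS stimulation; cell-surface E-selectin measured by ELISA 24 h after dosing. Change in either direction versus DMSO, with SRB total-protein staining in parallel cultures for cytotoxicity.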

[6] = read-out: Interleukin-8 (IL8), CXCL8 (gene 3576); assay: BSK_LPS_IL8: BioMAP Diversity Plus: LPS Assay for Interleukin-8 (IL8) Biomarker Activity (AID 2283078); details: primary human HUVEC with PBMC; actives raise or lower the signal
Outline: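 Human umbilical vein endothelial cells co-cultured with PBMC, LPS-stimulated, exposed to compound for 24 h. IL-8 quantified by ELISA; fitted in both directions against DMSO, with SRB total-protein staining of parallel cultures for cytotoxicity.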

[7] = BSK_LPS_SRB: Viability Assessment in the BioMAP Diversity Plus: LPS Assay (AID 2283079); details: primary human HUVEC with PBMC;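 further: total protein by sulforhodamine B absorbance as a cytotoxicity measure; measured one day after compound addition; fitted in both directions against DMSO so loss or gain of signal counts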
Outline: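 Co-culture of human umbilical vein endothelial cells and PBMC, read 24 h after dosing. Total protein by 0.1% SRB staining after 10% TCA fixation, absorbance at 560 nm; bidirectional fit against DMSO.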

[8] = read-out: Interleukin-1 alpha (IL1a), IL1A (gene 3552); assay: BSK_LPS_IL1a: BioMAP Diversity Plus: LPS Assay for Interleukin-1 alpha (IL1a) Biomarker Activity (AID 2283080); details: primary human HUVEC with PBMC; actives raise or lower the signal
Outline: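 Human umbilical vein endothelial cells co-cultured with PBMC and stimulated with LPS; IL-1a measured by ELISA 24 h after dosing. Bidirectional fitting against DMSO; cytotoxicity checked by SRB staining in parallel cultures.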

[9] = read-out: Monocyte Chemoattractant Protein-1 (MCP1), CCL2 (gene 6347); assay: BSK_LPS_MCP1: BioMAP Diversity Plus: LPS Assay for Monocyte Chemoattractant Protein-1 (MCP1) Biomarker Activity (AID 2283081); details: primary human HUVEC with PBMC; actives raise or lower the signal
Outline: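 Human umbilical vein endothelial cells co-cultured with PBMC, LPS-stimulated; secreted MCP-1 measured by ELISA 24 h after compound addition. Bidirectional curve fitting against DMSO baseline; SRB total-protein staining in parallel cultures for cytotoxicity.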

[10] = BSK_LPS_PGE2: BioMAP Diversity Plus: LPS Assay for Prostaglandin E2 (PGE2) Biomarker Activity (AID 2283082); details: primary human HUVEC with PBMC; actives raise or lower the signal
Outline: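 Compounds were added to the LPS co-culture of endothelium and PBMC, and PGE2 was measured by ELISA after 24 h. Responses in either direction were fitted with DMSO as baseline.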

[11] = read-out: Macrophage colony-stimulating factor (MCSF), CSF1 (gene 1435); assay: BSK_LPS_MCSF: BioMAP Diversity Plus: LPS Assay for Macrophage colony-stimulating factor (MCSF) Biomarker Activity (AID 2283083); details: primary human HUVEC with PBMC; actives raise or lower the signal
Outline: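 HUVEC–PBMC co-culture, M-CSF measured by ELISA 24 h after chemical dosing. Fitted in both directions relative to DMSO as negative control; overt cytotoxicity assessed by SRB total-protein staining in parallel cultures.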

[12] = read-out: Tissue Factor, F3 (gene 2152); assay: BSK_LPS_TissueFactor: BioMAP Diversity Plus: LPS Assay for Tissue Factor Biomarker Activity (AID 2283084); details: primary human HUVEC with PBMC; actives raise or lower the signal
Outline: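 Human umbilical vein endothelial cells co-cultured with PBMC were dosed with compound. Cell-surface CD142 was measured by ELISA 24 h later. Activity was fitted bidirectionally against DMSO, with SRB total-protein staining in parallel cultures for cytotoxicity.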

[13] = read-out: Tumor necrosis factor (Homo sapiens) (UniProt P01375); assay: BSK_LPS_TNFa: BioMAP Diversity Plus: LPS Assay for Tumour Necrosis Factor alpha (TNFa) Biomarker Activity (AID 2283085); details: primary human HUVEC with PBMC; actives raise or lower the signal
Outline: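 Cells (umbilical vein endothelium plus peripheral blood mononuclear cells) were dosed with chemical, incubated 24 h, then TNFa was quantified by ELISA; values derive from bidirectional fitting with DMSO as baseline.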

[14] = read-out: Vascular cell adhesion molecule 1 (VCAM1), VCAM1 (gene 7412); assay: BSK_LPS_VCAM1: BioMAP Diversity Plus: LPS Assay for Vascular cell adhesion molecule 1 (VCAM1) Biomarker Activity (AID 2283086); details: primary human HUVEC with PBMC; actives raise or lower the signal
Outline: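 Cells are dosed in an LPS-stimulated endothelial/mononuclear co-culture and, after 24 h, VCAM-1 is quantified by ELISA. Activity in either direction is fitted relative to the DMSO negative control.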

CD38, CD38 (gene 952) = assay: BSK_SAg_CD38: BioMAP Diversity Plus: SAg Assay for CD38 Biomarker Activity (AID 2283087); details: primary human HUVEC with PBMC; actives raise or lower the signal
Outline: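 CD38 quantified by ELISA (fluorescence) in a superantigen-activated endothelial cell–PBMC co-culture at 24 h post-dose. Activity fitted in both directions relative to DMSO; parallel SRB and Alamar Blue cytotoxicity read-outs.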

CD40, CD40 (gene 958) [15] = assay: BSK_SAg_CD40: BioMAP Diversity Plus: SAg Assay for CD40 Biomarker Activity (AID 2283088); details: primary human HUVEC with PBMC; actives raise or lower the signal
Outline: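 HUVEC plus PBMC co-culture, superantigen-activated, with CD40 read by ELISA 24 h after dosing. Curves fitted in both directions against DMSO. Overt cytotoxicity checked by parallel SRB total-protein staining.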

CD69, CD69 (gene 969) = assay: BSK_SAg_CD69: BioMAP Diversity Plus: SAg Assay for CD69 Biomarker Activity (AID 2283089); details: primary human HUVEC with PBMC; actives raise or lower the signal
Outline: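 Primary human vascular co-culture (umbilical vein endothelium with peripheral blood mononuclear cells) exposed to test chemical for 24 h. CD69 levels quantified by fluorescence ELISA; DMSO served as negative control for bidirectional fitting.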

[16] = read-out: Monocyte Chemoattractant Protein-1 (MCP1), CCL2 (gene 6347); assay: BSK_SAg_MCP1: BioMAP Diversity Plus: SAg Assay for Monocyte Chemoattractant Protein-1 (MCP1) Biomarker Activity (AID 2283090); details: primary human HUVEC with PBMC; actives raise or lower the signal
Outline: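 Values derive from bidirectional fitting of ELISA-measured MCP1 against DMSO controls. Readings were taken 24 h after dosing human vascular endothelial cells co-cultured with peripheral blood mononuclear cells under superantigen stimulation.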

[17] = read-out: E-selectin (Homo sapiens) (UniProt P16581); assay: BSK_SAg_Eselectin: BioMAP Diversity Plus: SAg Assay for Eselectin Biomarker Activity (AID 2283091); details: primary human HUVEC with PBMC; actives raise or lower the signal
Outline: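 Human umbilical vein endothelial cells co-cultured with peripheral blood mononuclear cells, SAg system. E-selectin is measured by ELISA 24 h after dosing and fitted bidirectionally against DMSO. Cytotoxicity is checked by SRB staining of parallel cultures.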

[18] = read-out: Monokine induced gamma interferon (MIG), CXCL9 (gene 4283); assay: BSK_SAg_MIG: BioMAP Diversity Plus: SAg Assay for Monokine induced gamma interferon (MIG) Biomarker Activity (AID 2283092); details: primary human HUVEC with PBMC; actives raise or lower the signal
Outline: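 Endothelial cells and PBMC were co-cultured, exposed to test chemicals, and sampled 24 h later. MIG was measured by ELISA, and responses were fitted in both directions relative to DMSO.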

Measured: AC50

Sequence of Tumor necrosis factor (Homo sapiens) (P01375 whole entry, looked up): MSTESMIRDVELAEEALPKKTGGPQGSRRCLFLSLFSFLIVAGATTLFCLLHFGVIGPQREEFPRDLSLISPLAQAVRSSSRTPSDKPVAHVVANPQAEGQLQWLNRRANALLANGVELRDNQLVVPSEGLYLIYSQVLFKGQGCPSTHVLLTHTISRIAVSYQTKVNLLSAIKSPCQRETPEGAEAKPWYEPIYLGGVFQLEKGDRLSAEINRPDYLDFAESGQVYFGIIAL
Sequence of E-selectin (Homo sapiens) (P16581 whole entry, looked up): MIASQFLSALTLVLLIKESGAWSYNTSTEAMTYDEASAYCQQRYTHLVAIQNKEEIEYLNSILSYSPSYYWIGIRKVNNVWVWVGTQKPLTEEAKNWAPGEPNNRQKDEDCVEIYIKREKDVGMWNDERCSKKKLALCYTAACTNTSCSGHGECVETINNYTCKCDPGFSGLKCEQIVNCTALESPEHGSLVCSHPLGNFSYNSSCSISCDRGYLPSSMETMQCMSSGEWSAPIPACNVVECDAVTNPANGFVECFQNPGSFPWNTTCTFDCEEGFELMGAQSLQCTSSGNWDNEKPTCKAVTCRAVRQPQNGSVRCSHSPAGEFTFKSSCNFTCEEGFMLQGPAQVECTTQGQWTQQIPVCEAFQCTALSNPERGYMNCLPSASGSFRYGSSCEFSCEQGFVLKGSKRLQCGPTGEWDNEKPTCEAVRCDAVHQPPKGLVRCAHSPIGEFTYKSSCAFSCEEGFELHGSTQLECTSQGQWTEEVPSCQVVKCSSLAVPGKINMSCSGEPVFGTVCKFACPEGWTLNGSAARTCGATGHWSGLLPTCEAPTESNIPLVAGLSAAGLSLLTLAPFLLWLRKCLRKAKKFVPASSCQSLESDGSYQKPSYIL

c1ccc2ncccc2c1
inactive: [1] | [2] | [3] | CD40, CD40 (gene 958) [4] | [5] | [6] | [7] | [8] | [9] | [10] | [11] | [12] | [13] | [14] | CD38, CD38 (gene 952) | CD40, CD40 (gene 958) [15] | CD69, CD69 (gene 969) | [16] | [17] | [18]

OCc1c[nH]c2ccccc12
active: [2] 20 µM | [11] 3.97 µM | CD40, CD40 (gene 958) [15] 20 µM
inactive: [1] | [3] | CD40, CD40 (gene 958) [4] | [5] | [6] | [7] | [8] | [9] | [10] | [12] | [13] | [14] | CD38, CD38 (gene 952) | CD69, CD69 (gene 969) | [16] | [17] | [18]

CCCCCCCC/C=C\CCCCCCCC(=O)OC[C@@H](O)[C@H]1OC[C@H](O)[C@H]1O
inactive: [1] | [2] | [3] | CD40, CD40 (gene 958) [4] | [5] | [6] | [7] | [8] | [9] | [10] | [11] | [12] | [13] | [14] | CD38, CD38 (gene 952) | CD40, CD40 (gene 958) [15] | CD69, CD69 (gene 969) | [16] | [17] | [18]

FC(F)=C(F)C(F)(F)C(F)(F)C(F)(F)C(F)(F)C(F)(F)C(F)(F)F
inactive: [1] | [2] | [3] | CD40, CD40 (gene 958) [4] | [5] | [6] | [7] | [8] | [9] | [10] | [11] | [12] | [13] | [14] | CD40, CD40 (gene 958) [15] | CD69, CD69 (gene 969) | [16] | [17] | [18]

CCCC(CCC)C(=O)O
inactive: [1] | [2] | [3] | CD40, CD40 (gene 958) [4] | [5] | [6] | [7] | [8] | [9] | [10] | [11] | [12] | [13] | [14] | CD40, CD40 (gene 958) [15] | CD69, CD69 (gene 969) | [16] | [17] | [18]

C=CN1CCCC1=O
inactive: [1] | [2] | [3] | CD40, CD40 (gene 958) [4] | [5] | [6] | [7] | [8] | [9] | [10] | [11] | [12] | [13] | [14] | CD38, CD38 (gene 952) | CD40, CD40 (gene 958) [15] | CD69, CD69 (gene 969) | [16] | [17] | [18]

OC(CCl)CCl
inactive: [1] | [2] | [3] | CD40, CD40 (gene 958) [4] | [5] | [6] | [7] | [8] | [9] | [10] | [11] | [12] | [13] | [14] | CD38, CD38 (gene 952) | CD40, CD40 (gene 958) [15] | CD69, CD69 (gene 969) | [16] | [17] | [18]
